Measurements as given in PubChem BioAssay AID1347416 (National Center for Advancing Translational Sciences (NCATS), 2020).
In all, about 4,100 compounds went through this assay and about 1,600 (39%) were called active. About 25% were inconclusive and are not listed. Calls come from the whole dose curve; as a rule, active = well fitted inhibition curve with a large enough effect; inconclusive = small, poorly fitted or top-dose-only effect; inactive = no such curve, though single readings can be large or run the other way. Some of the results follow. Entries that show only a call come without a potency.

Test: qHTS Validation assay for Inhibitors of Plasmodium falciparum Dd2 growth in vitro; note: nearly all actives have a fitted effect of over 70% in size
Details: P. falciparum Dd2 in RBCs, SYBR Green growth, 72 h; series mostly up to 28.7 µM
Outline: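 P. falciparum Dd2-infected red blood cells (2.5% hematocrit, 0.3% parasitemia) grown 72 h at 37 °C under 5% O2 with compounds in a titration, 29 uM to 0.5 nM final. Growth read as SYBR Green-1 fluorescence after ~16 h lysis; artesunate 300 nM as positive control.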
Potency is the fitted concentration of half-maximal effect.

Row | SMILES | Potency
1 | CC(C)(C)C1CCC2(CC1)NC(=O)N(CC(=O)NC1CCCCC1)C2=O (stereo unspecified) | inactive
2 | COc1ccc(Oc2c(C(F)(F)F)oc3c(CN4CCCC(C)C4)c(O)ccc3c2=O)cc1 (stereo unspecified) | 2.37 µM (active)
3 | CC1CCCCN1Cc1c(O)ccc2c(=O)c(-c3nc4ccccc4s3)c(N)oc12 (stereo unspecified) | 1.06 µM (active)
4 | COc1ccccc1NS(=O)(=O)c1cc(NC(=O)c2cccc(S(=O)(=O)N(C)C)c2)ccc1N1CCOCC1 | 7.5 µM (active)
5 | CC(=O)c1cccc(NS(=O)(=O)c2cc(-c3cnc(C4CC4)o3)ccc2C)c1 | inactive
6 | CCCCC(O)(c1ccc(CC)cc1)C(CN1CCOCC1)c1ccccc1 (stereo unspecified) | 4.73 µM (active)
7 | O=C(COc1ccc2ccccc2c1)Nc1nccs1 | inactive
8 | CCOc1ccccc1NC(=O)c1c(NC(=O)COc2ccccc2)sc2c1CCCCC2 | inactive
9 | COc1ccc(NC(=O)c2cc3c(N4CCSCC4)nc(C)cn3n2)cc1OC | inactive
10 | COc1ccc(CN2CC(Oc3ccccc3C(=O)NCc3ccccc3)C2)c(OC)c1 | 10.6 µM (active)
11 | CC1=C[C@@H](CN2CCCC2)[C@H](C(C)C)C[C@H]1Cc1nnc(-c2ccc([N+](=O)[O-])cc2)o1 | 3.85 µM (active)
12 | O=C(N[C@@H]1CN(c2ncccn2)C[C@H]1CO)c1cc2ccccc2[nH]1 | inactive
13 | CCc1noc(-c2cccn3c(CNC(=O)c4ccccc4F)nnc23)n1 | inactive
14 | Cn1nc(-c2nncn2Cc2ccccc2)c2c1CCN(C(=O)c1[nH]nc3c1COc1ccccc1-3)C2 | inactive
15 | CCN1CCN(C(=O)c2ccc3c(Cl)c4c(nc3c2)CCCC4)CC1 | inactive
16 | Cc1ccncc1C(=O)N1CCCC(c2nnnn2C)C1 (stereo unspecified) | inactive
17 | COc1cc(NC(=O)c2ccc(N)nc2)cc(C(=O)Nc2cccc(C(F)(F)F)c2)c1 | 5.31 µM (active)
18 | CN1C(=O)CCC2(C(=O)O)CCCC=C12 (stereo unspecified) | inactive
19 | CNC(=O)[C@@H]1CN(Cc2cc(C(F)(F)F)ccc2Cl)C[C@H]1CO | inactive
20 | O=C(Nc1ccncc1)Nc1ccc(Cl)cc1 | 10.6 µM (active)
21 | COc1ccc2ncc3c(-c4ccc(C)c(C)c4)nn(CC(=O)NC4CCCCC4)c3c2c1 | inactive

Row | SMILES | Potency
22 | O=C(c1ccsc1)N1CC(n2cc(-c3ccccc3)nn2)C1 | inactive
23 | c1ccc(-c2nc(-c3ccncc3)no2)c(OC2CCN(C3CCCC3)C2)c1 (stereo unspecified) | 15 µM (active)
24 | CC(C)(C)CC(=O)N1CCC(N2C(=O)CCC2C(=O)NCc2ccccc2)CC1 (stereo unspecified) | inactive
25 | O=C(Nc1cccc(C(F)(F)F)c1)O[C@@H]1CO[C@H]2[C@@H]1OC[C@@H]2NS(=O)(=O)c1cccs1 | inactive
26 | COc1ccc(Cl)cc1C(=O)NCc1nnc2c(-c3nc(C(C)C)no3)cccn12 | inactive
27 | CN1CCCCCC(O)c2cc(C(=O)N3CCN(Cc4ccccc4)CC3)ccc21 (stereo unspecified) | inactive
28 | O=C(Cc1ccccc1)N1CCCC2(CC(c3cccc(C(F)(F)F)c3)=NO2)C1 (stereo unspecified) | inactive
29 | O=C(Nc1ccc([C@@H](O)[C@H]2COCC(=O)N2Cc2ccccc2F)cc1)c1ccccc1 | inactive
30 | CCCN1CCc2c(sc3nc(SC)n(-c4ccccc4)c(=O)c23)C1 | 2.66 µM (active)
31 | COc1cc2nc(NCc3ccccc3Cl)n3nc(-c4cccnc4)nc3c2cc1OC | 2.11 µM (active)
32 | O=S(=O)(c1ccccc1)N1CCCC(Cc2noc(-c3ccncc3)n2)C1 (stereo unspecified) | inactive
33 | O=C(C[C@@H]1CCNC[C@@H]1Cc1cc(COc2ccccc2)on1)NCc1cccs1 | inactive
34 | COc1ccc(CNC(=O)C2CCN(c3nc(-c4ccccc4)nc4c3CCC4)CC2)cc1 | 7.5 µM (active)
35 | COc1ccc(-c2cc(C(=O)Nc3cc(OC)cc(C(=O)Nc4cccc(C(F)(F)F)c4)c3)[nH]n2)cc1 | 5.31 µM (active)
36 | N#Cc1cccc(-c2cn3c(n2)N(C(=O)CC2CCCC2)CCC3)c1 | inactive
37 | COc1ccccc1N(CC(=O)Nc1cc(C)cc(C)c1)S(C)(=O)=O | inactive
38 | O=C(NC1CC1)c1ccccc1OCC1CCCN(Cc2cccc3[nH]ccc23)C1 (stereo unspecified) | 5.96 µM (active)
39 | COCCNC(=O)[C@@H]1C[C@@H](O)CN1C1CCN(C(=O)Cc2ccccc2)CC1 | inactive
40 | OCc1cccc(-c2ccc3ncc(Nc4ccc(OCCN5CCCC5)cc4)n3n2)c1 | 3.44 µM (active)
41 | CCn1c(SCC(=O)NCCc2ccccc2)nc2sc3c(c2c1=O)CCN(C)C3 | 5.31 µM (active)
42 | CC1=C[C@@H](CN2CCOCC2)[C@H](C(C)C)C[C@H]1Cc1nnc(-c2ccc([N+](=O)[O-])cc2)o1 | 9.44 µM (active)

Row | SMILES | Potency
43 | O=C1NCCCCCN(C(=O)CC2CCCC2)[C@@H]2C[C@@H](C(=O)N3CCc4ccccc4C3)C[C@H]12 | inactive
44 | Cc1sc2ncnc(SC(C)C(=O)N3c4ccccc4Sc4ccccc43)c2c1C (stereo unspecified) | inactive
45 | CC(C)c1cccc(NC(=O)C2CCN(C(=O)c3ncn4c3COC(c3ccccc3)C4)CC2)c1 (stereo unspecified) | inactive
46 | Cc1cccc(NC(=O)CN(c2ccc(F)cc2)S(C)(=O)=O)c1 | inactive
47 | C/C(=N\Nc1ncnc2sc(C)c(C)c12)c1ccccn1 | 1.33 µM (active)
48 | COc1ccc(C(=O)N2CCCC3(C2)NC(=O)N(Cc2cccc(Cl)c2)C3=O)cc1F (stereo unspecified) | inactive
49 | CC(Oc1ccc(F)cc1)C(=O)Nc1cc(Cl)ccc1-n1cncn1 (stereo unspecified) | 6.68 µM (active)
50 | CCOc1cc(CN2CCCC(N3CCN(c4ccc(F)cc4)CC3)C2)ccc1OC (stereo unspecified) | inactive
51 | O=C(c1ccccc1OCC1CCCN(Cc2ccncc2F)C1)N1CCCC1 (stereo unspecified) | 10.6 µM (active)
52 | CC(C)[N+](C)(C)CC(O)COc1cccc2ccccc12 (stereo unspecified) | inactive
53 | CCOc1c(OC)cccc1-c1nc2ccc(-c3ccc(OC)c(OC)c3OC)cc2o1 | inactive
54 | COc1ccc(CCNC(=O)c2cc(C(=O)c3cc(Cl)ccc3O)cn(CCc3ccc(OC)cc3)c2=O)cc1 | 3.76 µM (active)
55 | Cc1ccc(S(=O)(=O)N(C)CC2CCOCC2)c(C)c1 | inactive
56 | CCCCC(=O)Nc1nc(C)c(-c2csc(Nc3cc(OC)ccc3OC)n2)s1 | 9.44 µM (active)
57 | COc1cc(O)c(C(CCN2CCCC(C)C2)c2ccc3c(c2)OCO3)c(OC)c1 (stereo unspecified) | 0.531 µM (active)
58 | C[C@]1(CO)[C@H]2Cc3sc(NC(=O)c4cccc(F)c4)nc3[C@@H](CC(=O)N3CCOCC3)[C@]2(C)CC[C@H]1O | 8.41 µM (active)
59 | N[C@@H]1CN(c2ncccn2)C[C@H]1CO | inactive
60 | C=CCOC(=O)C1=C[C@@H](c2ccc(C(F)(F)F)cc2)[C@H](CCCO)[C@@H](OCC)O1 | 7.5 µM (active)
61 | CCCCN(CCCC)CC(O)Cn1cc(/C=C/C(=O)c2ccccc2)c2ccccc21 (stereo unspecified) | 1.68 µM (active)
